Bioassay records from PubChem.
GC-B act – GC-B (human) receptor activation | AID 1920062 | P20594 | HEK293-GC-B cells, CNP EC30, cGMP TR-FRET; 0% at EC30 CNP, 100% saturating CNP | actives 0.11% (n = 370,000) | activation, % at 10 µM;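 active = activation at 10 µM reaching about 35% in either raw or pattern-adjusted values, limit read from the data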
GC-A act – GC-A (human) enzyme activation; activation, % at 10 µM; HEK293 GC-A cells, cGMP TR-FRET, EC30 ANP; 0% at EC30 ANP, 100% saturating ANP; P16066; actives 0.14% (n = 370,000); in the data active = activation above about 40%
Target sequence (P16066 whole entry, looked up): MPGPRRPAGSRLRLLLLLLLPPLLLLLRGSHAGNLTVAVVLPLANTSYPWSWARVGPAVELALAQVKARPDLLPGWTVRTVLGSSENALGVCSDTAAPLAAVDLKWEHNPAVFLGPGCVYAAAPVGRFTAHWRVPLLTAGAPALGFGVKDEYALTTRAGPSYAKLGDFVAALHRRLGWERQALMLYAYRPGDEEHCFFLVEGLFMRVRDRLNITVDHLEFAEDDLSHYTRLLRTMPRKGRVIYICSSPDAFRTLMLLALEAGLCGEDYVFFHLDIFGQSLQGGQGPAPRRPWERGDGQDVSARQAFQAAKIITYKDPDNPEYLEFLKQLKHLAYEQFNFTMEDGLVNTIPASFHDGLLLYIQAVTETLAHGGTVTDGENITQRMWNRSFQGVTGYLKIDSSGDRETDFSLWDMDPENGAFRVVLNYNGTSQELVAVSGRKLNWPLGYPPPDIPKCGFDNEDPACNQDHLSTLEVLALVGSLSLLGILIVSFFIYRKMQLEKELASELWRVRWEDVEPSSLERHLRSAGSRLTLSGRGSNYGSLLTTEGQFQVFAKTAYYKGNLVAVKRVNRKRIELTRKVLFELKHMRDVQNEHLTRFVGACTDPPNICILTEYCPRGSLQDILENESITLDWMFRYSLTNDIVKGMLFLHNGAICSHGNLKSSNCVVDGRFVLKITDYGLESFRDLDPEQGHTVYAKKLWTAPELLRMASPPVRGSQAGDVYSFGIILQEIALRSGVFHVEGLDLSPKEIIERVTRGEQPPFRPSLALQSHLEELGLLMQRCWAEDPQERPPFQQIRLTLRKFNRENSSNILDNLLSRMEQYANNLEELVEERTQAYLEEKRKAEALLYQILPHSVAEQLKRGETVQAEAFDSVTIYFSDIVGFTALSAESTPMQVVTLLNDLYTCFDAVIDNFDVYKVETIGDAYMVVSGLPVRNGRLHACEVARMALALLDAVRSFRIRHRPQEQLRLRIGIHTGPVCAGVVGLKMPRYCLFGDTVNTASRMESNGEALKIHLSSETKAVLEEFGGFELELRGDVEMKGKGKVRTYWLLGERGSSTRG
Rev-erbA mod – modulators of human Rev-erb alpha DNA binding; AID 1259318; P20393; activity, % at 10 µM; actives 0.79% (n = 370,000); Rev-erbα–FITC-DNA binding, fluorescence polarization, 90 min;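 active = activity above about 14%, limit read from the data; passing the limit was not always enough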;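 also: 0% = DMSO wells with 35 nM protein and 100% = DMSO wells with 750 nM protein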
V-ATPase pH – regulators of yeast V-ATPase proton transport. S. cerevisiae, pHLuorin cytosolic pH fluorescence. response, % at 10 µM. actives 0.37% (n = 350,000); in the data active = response mostly above about 7.3%, no sharp cut-off; inactive = mostly below about 5.4%; also: actives read high
PG9 binder – PG9 antibody binding by small molecule; TR-FRET gp120-PG9 antibody binding; inhibition, % at 6.7 µM; actives 0.43% (n = 360,000); in the data active = inhibition above about 8.5%
PG9 bind confirm – confirmation of small molecules binding HIV-1 gp120 antibody PG9. shares compounds with PG9 binder. TR-FRET PG9 antibody binding, biochemical. inhibition, % at 6.7 µM. actives 90% (n = 1,500); in the data active = inhibition above about 9%
PGV04 Ab binding – counter-screen for PG9 binders: binding control antibody PGV04 | actives 95% (n = 1,500) | TR-FRET PGV04 antibody-gp120 binding, biochemical | inhibition, % at 6.7 µM | shares compounds with PG9 binder; in the data active = inhibition above about 9.5%
PG9 bind DR – small molecules binding HIV-1 gp120 antibody PG9; shares compounds with PG9 binder; TR-FRET PG9 antibody-gp120 binding inhibition; AID 651848; 95 tested, under 10 active; IC50, µM; in the data active = IC50 below about 10 µM
PGV04 DR counter – counter-screen for PG9 binders: binding to control antibody PGV04; actives 20% (n = 95); AID 651937; TR-FRET binding to control antibody PGV04; shares compounds with PG9 binder; IC50, µM
PG126 DR counter – counter-screen for PG9 binders: binding to control antibody PG126; actives 20% (n = 95); shares compounds with PG9 binder; IC50, µM; TR-FRET binding to antibody PG126, counterscreen; AID 651939
* = called active by the depositor; i = inactive; · = no result shown. An excerpt weighted towards active compounds, which were near 1.6% of everything screened. Rule as the data show it, unless noted: active = IC50 below about 9 µM; inactive = the rest.

SMILES | GC-B act | GC-A act | Rev-erbA mod | V-ATPase pH | PG9 binder | PG9 bind confirm | PGV04 Ab binding | others
CCCC(=O)Nc1nc(C)c(C(C)=O)s1 | 3 | 9 | -6 | 0 | 32* | 36* | 49*
COC(=O)[C@]12C[C@H](CC(=O)N3CCOCC3)C(=O)N(Cc3ccco3)C1=C[C@H](COCc1ccccc1)O[C@@H]2C | 10 | -3 | 8 | · | · | · | ·
O=C1CCC(CNc2ccccc2)N1c1ccccc1 (stereo unspecified) | -1 | 0 | -1 | · | · | · | ·
CCOC(=O)c1c(C)[nH]sc1=S | 3 | 4 | 5 | 0 | 17* | 9.3* | 8 | PG9 bind DR=>67;PGV04 DR counter=i;PG126 DR counter=i
CCOC(=O)c1sc(=S)[nH]c1C | 0 | 11 | 1 | 0 | 19* | 11* | 9 | PG9 bind DR=i;PGV04 DR counter=i;PG126 DR counter=i
CC(=O)c1cccc(NC(=O)CSc2nnc(-c3ccc(S(=O)(=O)N4CCCC4)cc3)o2)c1 | -6 | 5 | 8 | 0 | 31* | 37* | 46*
CCN(CC)CCN1C(=O)C(O)=C(C(=O)c2ccco2)C1c1ccccn1 (stereo unspecified) | 2 | -1 | -1 | -2 | -1 | · | ·
OC(COc1cccc2ccccc12)CN1CCN(c2cccc(Cl)c2)CC1 (stereo unspecified) | 2 | -5 | 0 | -6 | 0 | · | ·
Cc1ccc(NC(=S)NNC(=O)CSc2nnc(-c3ccc(C)cc3)n2C2CCCCC2)cc1 | 0 | 3 | 0 | · | · | · | ·
CC(=O)N[C@@H](C=O)[C@@H](O)[C@@H](O)[C@H](O)CO | · | · | -2 | · | · | · | ·
CCCCc1cc(=O)oc2c(C)c(OCC(=O)NCc3ccccn3)ccc12 | -3 | 1 | -5 | 2 | 0 | · | ·
Cc1ccc(-c2cc(C(=O)NCc3cnn(C)c3)c3cc(Br)ccc3n2)cc1 | -2 | 7 | 14 | 5 | 11* | 7 | 58*
CCOc1ccccc1-c1n[nH]c(=S)o1 | 2 | 6 | -3 | -2 | 11* | 14* | 19*
COC(=O)c1ccc(-c2ccc3c(c2)[C@]2(CCC[C@@H](O)[C@@H]2NC(=O)CCc2ccccc2)C(=O)N3Cc2ccccc2)cc1 | 6 | 4 | 0 | · | · | · | ·
CCSc1nc(-c2ccccc2)c(C#N)c(=O)[nH]1 | 0 | 1 | -2 | -3 | 9.5* | 15* | 21*
O=C(CS(=O)Cc1ccco1)NC/C=C\COc1cc(CN2CCCCC2)ccn1 (stereo unspecified) | · | · | -4 | · | · | · | ·
O=C(COC(=O)c1ccccc1NC(=O)c1ccco1)Nc1ccc2c(c1)OCO2 | 1 | 0 | -1 | -1 | 11* | 9.2* | 12*
CCN1C(=C(C#N)C#N)C=Cc2cc(C)ccc21 | 9 | 12 | -3 | 1 | 23* | 20* | 31*
CC1=CC(=C(C#N)C#N)C=C(C)N1CCN1CCN(C(=O)Nc2cccc(Cl)c2)CC1 | -1 | -7 | 15 | -1 | 12* | 17* | 26*
CCOc1ncccc1C(=O)OCC(=O)Nc1ccc(Cl)cn1 | 6 | -1 | -1 | 4 | -2 | · | ·
O=C(Cn1nnc2c(cnn2-c2ccc(F)cc2)c1=O)Nc1ccccc1C(F)(F)F | 2 | 18 | 17 | 1 | 11* | 14* | 20*
CC(C)(C)C(=O)O[C@@H]1CCC[C@@]2(C(=O)N(Cc3ccccc3)c3ccccc32)[C@H]1NC(=O)CCc1ccccc1 | -18 | -6 | 7 | · | · | · | ·
Cc1cc(Br)cn2c(Cc3ccsc3)c(-c3ccco3)nc12 | 18 | 11 | -11 | · | 4 | · | ·
Cc1[nH]c2ccccc2c1C1=CC(=O)C=CC1=O | -6 | -27 | 17 | -3 | 10* | 20* | 25*
